Reference: PubChem BioAssay AID2417 (National Center for Advancing Translational Sciences (NCATS), 2010)
In all, about 140,000 compounds went through this assay and about 4,300 (3.1%) were called active. Not shown: some 21% with an inconclusive outcome.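 Rule for the calls: active = readout at or below -70, meaning at least 70% loss of cells showing the perinucleolar compartment, a nuclear body marking cancer cells; inconclusive = readout between -30 and a set limit; inactive = the rest.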 The full list was thinned out, with actives kept by preference.

Test: High Content Assay for Compounds that inhibit the Assembly of the Perinucleolar Compartment
Conditions: PC3M PTB-GFP, PNC prevalence imaging, 16 h; at 10 µM; active compounds read low
Source text: High Content Assay for Compounds that inhibit the Assembly of the Perinucleolar Compartment NIH Chemical Genomics Center [NCGC] NIH Molecular Libraries Probe Centers Network [MLPCN] MLPCN Grant: MH082371-01A2 Assay Submitter (PI): Sui Huang, Northwestern University, Feinberg School of Medicine, Cell and Molecular Biology, Chicago, Illinois. The perinucleolar compartment (PNC) is a non-membrane-bound nuclear subdomain that is associated with but structurally distinct from the nucleolus. The PNC is a heritable trait, in which the number of PNCs per cell in daughter cells often mimics that of their mother cells. The PNC is heterogeneous in shape, is stable through interphase, disassembles during mitosis, and reassembles in early G1. The PNC is concentrated with newly synthesized RNA polymerase III (pol III) RNAs (MRP RNA, RNAse P H1 RNA, hY RNAs[hY1, 2, 5], Alu RNA, and SRP [7SL] RNA) and RNA binding proteins (nucleolin, PTB, CUG-BP, KSRP, Raver1, Raver2, and Rod). […] Extensive in vitro studies have shown that the PNC is unique to tumor cells and preferentially forms in tumor cells derived from solid tissues. Examination of cancer cell lines from various origins and malignant capacities has shown that PNC prevalence correlates with the malignancy of tumors and has the potential to be developed as a pan-cancer prognostic marker. […] Although the PNC is associated with a DNA locus and a handful of components have been identified, much remains to be investigated regarding the structure and function of the PNC and its mechanistic link to cancer. We have previously shown that PNC prevalence reduction is a valid strategy to identify compounds that can be used to study the structure and function of the PNC. It is necessary, however, to create a screening platform that is able to test a large number of compounds in an automated fashion. Here we report the development and robustness of an automated whole-cell phenotypic image-based screening assay that is capable of identifying such compounds.
PNC High Content Imaging Assay Procedure: 1. Cells at a density of 75-90% confluency in T175 flasks were harvested using 7 ml TrypLE Express cell dissociation reagent. After dissociation (5 minutes room temperature incubation) 10 ml of complete media was added to the TrypLE/cell suspension. The liquid was transferred to a 50 ml Conical tube and cells were pelleted at 1000 RPM for 5 min. Supernatant was removed and cells were resuspended to a final density of 150-200 cells/ul in complete media. 2. Cells were plated in 5 ul volume (750-1000 cells/well) into 1536 well Black uclear Aurora Low Base plates and allowed to recover and adhere at 37 C in a humidified 5% CO2 incubator for 4 hours. 3. After 4 hour incubation, compound libraries (23 nl of […] in columns 5-48) were transferred to the plates in duplicate using a 1536 well pintool. Camptothecin positive control (59 uM final) was added to column 2 and 1:3 dilutions of camptothecin was added to column 3. DMSO negative controls were present in columns 1 and 4. 4. After a 16 hour incubation in the 37 C incubator, cells were fixed by the addition of 4 ul of 6% EM grade paraformaldehyde (containing 0.1% triton X 100) directly to the cells. The plates were incubated at room temperature for 20 minutes. The liquid was removed using a 32 channel Kalypsys aspirator and the fixed cells were washed twice with 5 ul PBS followed by a final addition of 5 ul PBS containing 1 ug/ml Hoechst 33342. 5. Fixed plates were sealed and sotred at 4C until imaged. 6. Plates were imaged on an InCell 1000 automated microscope using a 20 x objective, a standard FITC filter set, no camera binning, and an exposure time of ~100-150 msec/well. 7. Data analysis. PNC prevalence was determined using the Multitarget analysis module from InCell Workstation software (V3.5 ) and analysis was run on a quad core workstation using the Incell Developer Toolbox (V1.7). […]

SMILES | activity change (PNC), negative = inhibition
CCOC(=O)C(O)(c1ccc(N=Cc2ccccc2O)c(C)c1)C(F)(F)F (stereo not given) | -11.8% (inactive)
O=C1N=c2ccccc2=C/C1=C\c1c(O)[nH]c(=S)[nH]c1=O | -19.2% (inactive)
O=C1NC(=O)N(c2ccc(F)cc2)C(=O)/C1=C/c1ccc2c(c1)CCCN2Cc1ccccc1 | -20.7% (inactive)
O=C(CCCn1c(=O)[nH]c2cc(Cl)ccc2c1=O)N1CCC2(CC1)OCCO2 | 44% (inactive)
CC1=C(C(=O)Nc2ccccc2)SCCO1 | -98% (active)
CC(=NCc1ccc2c(c1)OCO2)c1c(O)[nH]c(=O)[nH]c1=O | -17.3% (inactive)
C=CCn1c(O)c(/C=N/N2CCOCC2)c(=O)[nH]c1=S | 60.9% (inactive)
Cc1ccc(Cn2c(C)c3cnn(CC(=O)N4CCC5(CC4)OCCO5)c(=O)c3c2C)cc1 | -100% (active)
CC(C(=O)Nc1ccc(Cl)cc1Cl)N1CC=C(c2ccccc2)CC1 (stereo not given) | 38% (inactive)
OC(CNC1CCCCC1)c1ccccc1 (stereo not given) | 38.6% (inactive)
Cc1ccc(-n2c(-c3ccc([N+](=O)[O-])cc3)nc3ccccc3c2=O)cc1 | -17% (inactive)
Cc1ccnc(-n2c(C)cc(/C=C3\C(=O)NC(=S)N(C)C3=O)c2C)c1 | -11.7% (inactive)
O=C1NC(=O)C(CCc2ccccn2)(Cc2cccc(Cl)c2Cl)C(=O)N1c1ccc(Br)cc1 (stereo not given) | -14.3% (inactive)
CNC(=S)N/N=C1\C2CN3CCN(C2)CC1(c1ccccc1)C3 | -18.5% (inactive)
CCCCCn1c(=O)c(C(=O)Nc2c(C)n(C)n(-c3ccccc3)c2=O)c(O)c2ccccc21 | -20.3% (inactive)
CC(C)N(CC#CCC1(O)c2ccccc2-c2ccccc21)C(C)C | 48.8% (inactive)
Cc1ccc2c(c1)C1CN(C)CCC1N2C(=O)Cn1nnc(-c2ccccc2F)n1 (stereo not given) | -101% (active)
Cc1cccc(OP(=O)(Oc2cccc(C)c2)OC(c2ccccc2)C(F)(F)F)c1 (stereo not given) | -3.33% (inactive)
c1cc2c(cc1CCNC1CCCCCC1)OCO2 | -119% (active)
CCCCCn1c(=O)c(C(=O)NCc2ccccn2)c(O)c2ccccc21 | -112% (active)
CN(C)CC1CCCCC1OC(=O)c1ccc(Cl)c(Cl)c1 (stereo not given) | -10.5% (inactive)
Cc1ccc(-n2c(C)cc(/C=C3\C(=O)NC(=O)N(C)C3=O)c2C)cc1C | 23.8% (inactive)
CN(C)C(=O)Oc1cc(=O)n2c3c(cccc13)CCC2 | 23.5% (inactive)
COc1ccc(-c2nc(CS(=O)CC(=O)N3CCC4(CC3)OCCO4)c(C)o2)cc1 (stereo not given) | -14.2% (inactive)
CN1CCN(c2cc(N3CCNCC3)ccc2[N+](=O)[O-])CC1 | 12.6% (inactive)
